Where “and” joins values, the source holds several entries; their conditions need not be identical. Identical values can stand only once. Inconclusive results are not listed. Where a call stands in place of a potency, no number is given. More than one record can exist for a structure, and the calls need not agree. Calls of active or inactive are those of the source. Unless noted, calls come from the whole dose curve; as a rule, active = well fitted curve in the direction sought with a large enough effect in the repeat runs; inconclusive = weak or mixed curves; inactive = no such curve, though single readings can be large; an effect the other way counts as inactive or inconclusive.
Tests used:
[1] = qHTS assay for small molecule agonists of the p53 signaling pathway - cell viability (AID 651633; calls by dose curve;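 note: p53RE-bla HCT reporter cells with a stable beta-lactamase p53 reporter; series mostly up to about 83 µM; nearly all actives have a fitted effect of over 30% in size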)
Method in brief: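 p53RE-bla cells were treated with compound for 16 hours at 37 C. Cytotoxicity was then measured as CellTiter-Glo luminescence after 30 min at room temperature.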

[2] = qHTS assay for small molecule disruptors of the mitochondrial membrane potential - cell viability (AID 720634; calls by dose curve;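 note: human HepG2 liver cancer cells; series mostly up to about 83 µM; nearly all actives have a fitted effect of over 20% in size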)
Method in brief: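 Same-well counter-screen: following the MMP dye addition, CellTiter-Glo was added to 1 hr compound-treated HepG2 cells and luminescence read after 30 min at room temperature.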

[3] = qHTS assay to test for compound auto fluorescence at 590 nm (red) in HepG2 cells (AID 720674)
Method in brief: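 Seeding: 2,000 HepG2 cells/well, MEM/10% FBS, overnight 37 C. Dosing: compound vs DMSO. Incubation: 1 hr, 37 C, 5% CO2. Read: fluorescence 540 ex/590 em, Rose Bengal sodium as red reference.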

[4] = qHTS assay to test for compound auto fluorescence at 535 nm (green) in HepG2 cells (AID 720675)
[5] = qHTS assay to test for compound auto fluorescence at 460 nm (blue) in HEK293 cells (AID 720678)
Method in brief: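 Measured: blue fluorescence (Ex 405/Em 460 nm) of compound-treated HEK293 cells, incubated overnight at 37C with 5% CO2 and scaled to triamterene equivalents.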

[6] = qHTS assay to test for compound auto fluorescence at 590 nm (red) in HEK293 cells (AID 720679)
Method in brief: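 Using HEK293 cells at 2,000 per well, the screen added 23 nL of each compound after cell attachment and incubated overnight (37C, 5% CO2). The plate reader then captured red-label fluorescence, Ex/Em 540/590nm.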

[7] = qHTS assay to test for compound auto fluorescence at 460 nm (blue) in HEK293 cell free culture (AID 720681)
Method in brief: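 Compounds were added to cell-free DMEM with 10% FBS and fluorescence read directly. The blue channel used 405 nm excitation and 460 nm emission, with triamterene as the reference fluorophore.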

[8] = qHTS assay to test for compound auto fluorescence at 535 nm (green) in HEK293 cell free culture (AID 720682)
Method in brief: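 DMEM + 10% FBS, cell-free; cpd or DMSO pinned in; Ex485/Em535 read; output as fluorescein-equivalent signal.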

[9] = qHTS assay to test for compound auto fluorescence at 590 nm (red) in HEK293 cell free culture (AID 720683)
Method in brief: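 Cell-free wells of DMEM with 10% FBS received compound, and intrinsic fluorescence was read at excitation/emission 540/590 nm. Values expressed as equivalence to Rose Bengal sodium.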

[10] = qHTS assay to test for compound auto fluorescence at 590 nm (red) in HepG2 cell free culture (AID 720684)
Method in brief: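 Auto fluorescence equivalency versus Rose Bengal sodium, red channel Ex/Em 540/590 nm; compounds in cell-free MEM/10% FBS; DMSO vehicle control.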

[11] = qHTS assay to test for compound auto fluorescence at 535 nm (green) in HepG2 cell free culture (AID 720686)
[12] = qHTS assay to test for compound auto fluorescence at 460 nm (blue) in HepG2 cells (AID 720687)
Method in brief: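 HepG2 cells in MEM with 10% FBS, attached overnight at 37 C, were exposed to compound or DMSO for 1 hr at 37 C, 5% CO2. Blue fluorescence was read at 405/460 nm, with triamterene as reference fluorophore.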

[13] = qHTS assay to identify small molecule antagonists of the glucocorticoid receptor (GR) signaling pathway - cell viability counter screen (AID 720693); note: nearly all actives have a fitted effect of over 55% in size
[14] = qHTS assay to identify small molecule antagonists of the androgen receptor (AR) signaling pathway using the MDA cell line - cell viability counter screen (AID 743041; note: nearly all actives have a fitted effect of over 45% in size)
Method in brief: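 Compound exposure lasted 16 h at 37C in MDA-kb2 AR-luc cells stimulated with R1881. Protease-based CellTiter-Fluor reagent was applied for the final 30 min and fluorescence measured.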

[15] = qHTS assay to identify small molecule antagonists of the estrogen receptor alpha (ER-alpha) signaling pathway using the BG1 cell line - cell viability counter screen (AID 743081);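 note: compound given together with 17beta-estradiol as the ER stimulus; series mostly up to about 70 µM; nearly all actives have a fitted effect of over 45% in size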
Aromatase (Homo sapiens) = Aromatase (Homo sapiens) (UniProt P11511); assay: qHTS assay to identify aromatase inhibitors (AID 743083); note: series mostly up to about 70 µM; nearly all actives have a fitted effect of over 55% in size
[16] = qHTS assay to identify aromatase inhibitors - cell viability counter screen (AID 743084);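 note: cells stimulated with testosterone during compound exposure; nearly all actives have a fitted effect of over 55% in size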; note: potency is the fitted concentration of half-maximal effect
[17] = qHTS assay to identify small molecule that activate the aryl hydrocarbon receptor (AhR) signaling pathway - cell viability counter screen (AID 743086); note: nearly all actives have a fitted effect of over 45% in size; note: potency is the fitted concentration of half-maximal effect
Method in brief: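 HepG2-AhR-luc (HG2L7.5c1) cells, 4000/well, treated 24 h at 37 C with compound; viability measured as CellTiter-Fluor fluorescence after 30 min in the same wells as the luciferase read.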

[18] = qHTS assay to identify small molecule phospholipidosis (PLD) inducers (AID 1259344; active = well fitted curve in the direction sought with a large enough effect; an effect the other way counts as inactive or inconclusive)
Method in brief: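 Image-based: LipidTOX Red pit count/intensity per well and per cell; HepG2, 24 h compound at 37 C, PFA fixation, Hoechst counterstain.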

[19] = biological target: Aryl hydrocarbon receptor (Homo sapiens) (UniProt P35869); assay: qHTS assay to identify small molecule that activate the aryl hydrocarbon receptor (AhR) signaling pathway (AID 743085);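 note: HG2L7.5c1 human HepG2 liver cells with stably integrated DRE-driven firefly reporter; series mostly up to about 70 µM; nearly all actives have a fitted effect of over 15% in size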
Method in brief: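 A multiplexed format paired cell viability (CellTiter-Fluor fluorescence) with AhR-dependent luciferase output (ONE-Glo luminescence) in the same wells of HepG2 DRE-luc cells after 24 h compound exposure at 37C.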

Sequence of Aromatase (Homo sapiens) (P11511 whole entry, looked up): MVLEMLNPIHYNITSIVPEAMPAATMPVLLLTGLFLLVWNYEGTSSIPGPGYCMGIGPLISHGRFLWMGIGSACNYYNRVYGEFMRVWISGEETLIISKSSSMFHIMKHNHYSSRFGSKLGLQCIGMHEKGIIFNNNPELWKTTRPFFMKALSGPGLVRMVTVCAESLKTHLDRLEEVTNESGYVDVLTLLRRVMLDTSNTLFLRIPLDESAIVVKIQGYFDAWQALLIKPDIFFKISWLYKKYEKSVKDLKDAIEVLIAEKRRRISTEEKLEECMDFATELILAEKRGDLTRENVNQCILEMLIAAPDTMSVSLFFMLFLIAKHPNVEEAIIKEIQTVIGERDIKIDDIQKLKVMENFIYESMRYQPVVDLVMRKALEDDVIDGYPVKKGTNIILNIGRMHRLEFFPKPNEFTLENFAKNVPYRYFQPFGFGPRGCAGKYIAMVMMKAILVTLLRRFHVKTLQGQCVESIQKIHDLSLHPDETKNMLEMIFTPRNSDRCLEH
Sequence of Aryl hydrocarbon receptor (Homo sapiens) (P35869 whole entry, looked up): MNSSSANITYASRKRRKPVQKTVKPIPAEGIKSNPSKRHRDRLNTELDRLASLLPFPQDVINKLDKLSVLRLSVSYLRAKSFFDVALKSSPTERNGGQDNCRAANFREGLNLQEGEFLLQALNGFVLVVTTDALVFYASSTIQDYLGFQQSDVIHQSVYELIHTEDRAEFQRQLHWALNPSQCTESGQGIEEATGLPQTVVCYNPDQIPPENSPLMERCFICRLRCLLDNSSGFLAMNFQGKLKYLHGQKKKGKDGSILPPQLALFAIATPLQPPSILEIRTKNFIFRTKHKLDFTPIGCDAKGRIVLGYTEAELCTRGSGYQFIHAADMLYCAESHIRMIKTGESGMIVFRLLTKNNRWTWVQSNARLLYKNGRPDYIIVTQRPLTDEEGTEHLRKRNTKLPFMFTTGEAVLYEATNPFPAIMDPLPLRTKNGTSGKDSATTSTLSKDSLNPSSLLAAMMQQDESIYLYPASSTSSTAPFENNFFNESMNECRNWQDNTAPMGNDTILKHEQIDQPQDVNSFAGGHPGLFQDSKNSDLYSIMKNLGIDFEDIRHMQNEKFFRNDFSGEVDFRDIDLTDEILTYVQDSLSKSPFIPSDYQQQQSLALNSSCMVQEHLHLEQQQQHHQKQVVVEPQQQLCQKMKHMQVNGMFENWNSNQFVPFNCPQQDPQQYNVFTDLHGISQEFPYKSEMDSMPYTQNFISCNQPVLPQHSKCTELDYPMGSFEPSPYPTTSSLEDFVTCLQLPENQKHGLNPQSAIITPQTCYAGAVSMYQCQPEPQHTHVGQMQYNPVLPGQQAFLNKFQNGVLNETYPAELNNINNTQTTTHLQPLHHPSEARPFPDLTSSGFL

Compound | Potency [1] | Potency [2] | outcome [3] | Potency [4] | Potency [5] | outcome [6] | Potency [7] | Potency [8] | outcome [9] | outcome [10] | Potency [11] | Potency [12] | Potency [13] | Potency [14] | Potency [15] | Potency (Aromatase (Homo sapiens)) | Potency [16] | Potency [17] | Potency [18] | Potency [19]
CCOc1ccc2c3c1O[C@H]1[C@@H](O)C=C[C@H]4[C@@H](C2)N(C)CC[C@@]341 | inactive | inactive | inactive | inactive | inactive | inactive | inactive | inactive | inactive | inactive | inactive | inactive | inactive | inactive | inactive | inactive | inactive | inactive | inactive | 
CC(C)C[C@H](CN)CC(=O)O | inactive | inactive | inactive | inactive | inactive | inactive | inactive | inactive | inactive | inactive | inactive | inactive | inactive | inactive | inactive | inactive | inactive | inactive | inactive | inactive
[S]=[Sb](=[S])[S][Sb](=[S])=[S] | inactive | inactive | inactive | inactive | inactive | inactive | inactive | inactive | inactive | inactive | inactive | inactive | inactive | inactive | inactive | inactive | inactive | inactive | inactive | inactive
CN[C@H]1C[C@@H](N)[C@H](O)[C@@H](O[C@@H]2O[C@H](CO)[C@H](O)[C@@H]3OC4(O[C@H]23)O[C@H](C(N)CO)[C@H](O)[C@H](O)[C@H]4O)[C@@H]1O (stereo not given in full) | inactive | inactive | inactive | inactive | inactive | inactive | inactive | inactive | inactive | inactive | inactive | inactive | inactive | inactive | inactive | inactive | inactive | inactive | inactive | inactive
COc1ccc2c3c1O[C@H]1C(=O)CC[C@H]4[C@@H](C2)N(C)CC[C@]314 | inactive | inactive | inactive | inactive | inactive | inactive | inactive | inactive | inactive | inactive | inactive | inactive | inactive | inactive | inactive | inactive | inactive | inactive | inactive | inactive
[2H]C([2H])([2H])[C@H](N)Cc1ccccc1 | inactive | inactive | inactive | inactive | inactive | inactive | inactive | inactive | inactive | inactive | inactive | inactive | inactive | inactive | inactive | inactive | inactive | inactive | inactive | inactive
O=C(CS(=O)C(c1ccccc1)c1ccccc1)NO (stereo not given) | inactive | inactive | inactive | inactive | inactive | inactive | inactive | inactive | inactive | inactive | inactive | inactive | inactive | inactive | inactive | inactive | inactive |  | inactive | inactive
O=C1CCO1 | inactive | inactive | inactive | inactive | inactive | inactive | inactive | inactive | inactive | inactive | inactive | inactive | inactive | inactive | inactive | inactive | inactive | inactive | inactive | inactive
CC(=O)OO | inactive | inactive | inactive | inactive | inactive | inactive | inactive | inactive | inactive | inactive | inactive | inactive | inactive | inactive | inactive | inactive | inactive | inactive | inactive | inactive
Cc1ccccc1-n1c(C)nc2ccccc2c1=O | inactive | inactive | inactive | inactive | inactive | inactive | inactive | inactive | inactive | inactive | inactive | inactive | inactive | inactive | inactive | inactive | inactive and 24.1 µM (active) | inactive and 24.1 µM (active) | inactive | 
C=CCN(C1=NCCN1)c1c(Cl)cccc1Cl | inactive | inactive | inactive | inactive | inactive | inactive | inactive | inactive | inactive | inactive | inactive | inactive | inactive | inactive | inactive | inactive | inactive | inactive | inactive | inactive
c1ccccc1 | inactive | inactive | inactive | inactive | inactive | inactive | inactive | inactive | inactive | inactive | inactive | inactive | inactive | inactive | inactive | inactive | inactive | inactive |  | 
CCC1(C)CC(=O)NC(=O)C1 | inactive | inactive | inactive | inactive | inactive | inactive | inactive | inactive | inactive | inactive | inactive | inactive | inactive | inactive | inactive | inactive | inactive | inactive | inactive | inactive

Source: PubChem BioAssay (Tox21)
